{"source": "ChEMBL document CHEMBL3988442", "about": "“University of Dundee, Small-Polar-MMV Screening Library” (2021)", "note": "The whole screen tested about 38,000 compounds, of which about 1,200 (3.2%) showed an effect of 50% or more. The median lay at about -58%. The full list was thinned out, with strong results kept by preference.", "data": [{"tested_on": "Plasmodium falciparum", "experiment": "Calibr Malaria Delayed Death Assay SOP", "assay_type": "functional, organism-based", "parameters": "scale not given: in the data most compounds retested in dose-response had high values", "settings": "concentration 4.99e-06 (unit not given; other assays of the set use mol/L)", "units": {"Percent Effect": "%"}, "values": [{"smiles": "Cc1noc(C)c1CN1CCCC1C(=O)OCc1ccccc1", "note": "(stereo not drawn)", "Percent Effect": -68.08}, {"smiles": "CC(Cn1cccn1)NCCCc1nc(-c2cccs2)no1", "note": "(stereo not drawn)", "Percent Effect": 66.81}, {"smiles": "COc1ccccc1NCC(=O)NCc1scnc1C", "Percent Effect": -101.9}, {"smiles": "CC[C@H]1CN2CC[C@H]1C[C@@H]2CNCc1ccc2c(c1)OCO2", "Percent Effect": 60.86}, {"smiles": "O=C(NCCc1ccncc1)c1cccc(S(=O)(=O)NC2CCOC2)c1", "note": "(stereo not drawn)", "Percent Effect": -7.029}, {"smiles": "O=C(C1=COCCO1)N1CC(Oc2nc3c(Cl)cccc3s2)C1", "Percent Effect": -117.3}, {"smiles": "Cc1nccn1-c1cccc(C2CCCN(C3CCCC3)C2)n1", "note": "(stereo not drawn)", "Percent Effect": -3.48}, {"smiles": "CCOC(=O)Cn1ccc(NC(=O)Cc2ccccc2F)n1", "Percent Effect": -129.4}, {"smiles": "CC(C)c1ccc(S(=O)(=O)Cc2nc(N)nc(N(C)C)n2)cc1", "Percent Effect": -42.62}, {"smiles": "CCc1ccc(C(C)NCc2nccn2Cc2ccccc2)o1", "note": "(stereo not drawn)", "Percent Effect": -17.05}, {"smiles": "CC(NCc1cnc(N2CCOCC2)nc1)c1ccc(Cl)s1.Cl", "note": "(stereo not drawn)", "Percent Effect": -27.68}, {"smiles": "CCN(CC)C(CNS(=O)(=O)c1ccc(C(N)=O)cc1)c1ccco1", "note": "(stereo not drawn)", "Percent Effect": -82.08}, {"smiles": "CC[C@H]1CN2CC[C@H]1C[C@@H]2CNCc1ccc(N(C)C)cc1", "Percent Effect": 62.75}, {"smiles": "Cc1ccc(CNC(=O)C2=NOC3(CCCNC3)C2)cc1", "note": "(stereo not drawn)", "Percent Effect": -11.58}, {"smiles": "Cn1cc(NC(=O)CNC(=O)N2CCN(c3cccc(Cl)c3)CC2)cn1", "Percent Effect": -19.66}, {"smiles": "NCC(c1ccccc1)N1CCc2sccc2C1", "note": "(stereo not drawn)", "Percent Effect": 56.94}, {"smiles": "CCCNC(=O)CCNc1cncc(-n2nc(C)cc2C)n1", "Percent Effect": -96.17}, {"smiles": "O=c1[nH]c(NC2CCCC2)nc2nccc(-c3cccs3)c12", "Percent Effect": 55.34}, {"smiles": "O=C(C1CCCO1)N1CCC2(CC1)COCCN(Cc1cccnc1)C2.O=C(O)C(F)(F)F.O=C(O)C(F)(F)F", "note": "(stereo not drawn)", "Percent Effect": -101.1}, {"smiles": "Cc1ccc(C(=O)Cc2c(Cl)nc3n(C)c(=O)n(C)c(=O)n23)cc1", "Percent Effect": -11.12}, {"smiles": "CCOc1ccc(Cl)cc1C(C(=O)O)N1CCCC1", "note": "(stereo not drawn)", "Percent Effect": -0.3366}, {"smiles": "CC(O)CN1CCN(Cc2cccc(C(=O)N(C)C)c2)CC1", "note": "(stereo not drawn)", "Percent Effect": -48.6}, {"smiles": "Cc1cc(C[C@@H]2COC[C@@H]2NC(=O)Cn2c(=O)oc3ccccc32)on1", "Percent Effect": -110.9}, {"smiles": "CCNC(=O)[C@@H]1C[C@H](N)CN1c1cc(C(F)(F)F)nc(N2CCCC2)n1", "Percent Effect": 54.16}, {"smiles": "CN(C)[C@H]1CCCCN(C(=O)COCc2nc3cc(F)ccc3[nH]2)C1", "Percent Effect": -11.74}, {"smiles": "Cc1cc(C)c(CNC(=O)C(C)Oc2ccccc2F)c(=O)[nH]1", "note": "(stereo not drawn)", "Percent Effect": -101.9}, {"smiles": "Cc1cccc2[nH]c(-c3cn(C4CCNCC4)nn3)nc12", "Percent Effect": 72.76}, {"smiles": "Cc1cc(NC(=O)CN2CCCCC2Cn2nc(C)nc2C)on1", "note": "(stereo not drawn)", "Percent Effect": -33.53}, {"smiles": "Cc1nc2cc(NCc3cnn(C)c3)ccc2n1C", "Percent Effect": -142.2}, {"smiles": "CN1CCc2nc3c(c(N)c2C1)CCCN3C", "Percent Effect": -6.547}, {"smiles": "Cc1nc(NC(=O)c2c(-n3cnnn3)sc3c2CCC3)sc1C", "Percent Effect": -110.9}, {"smiles": "N#CC1(C(=O)N2CCOC(c3ccc(F)cc3)C2)CCCC1", "note": "(stereo not drawn)", "Percent Effect": -26.56}, {"smiles": "CC[C@H](C)[C@H](N)C(=O)Nc1nc(-c2cnc(N3CCOCC3)nc2)cs1", "Percent Effect": -43.38}, {"smiles": "COc1ccc(F)c(F)c1CN1CC(=O)N(c2ccccc2C)CC1C", "note": "(stereo not drawn)", "Percent Effect": 28.54}, {"smiles": "Cc1ccc(-c2cn[nH]c2C2CCCN(c3cc(N)ncn3)C2)cc1", "note": "(stereo not drawn)", "Percent Effect": -38.82}, {"smiles": "CN(C)c1cc(C(=O)NCC2(c3ccc(F)cc3)CC2)ccn1", "Percent Effect": -97.96}, {"smiles": "Cc1ccccc1CN1CCC(CNC(=O)Cn2cncn2)CC1", "Percent Effect": 1.836}, {"smiles": "CC(C)NC(=O)CCN1CCCC1c1cccc2c1OCCO2", "note": "(stereo not drawn)", "Percent Effect": 52.1}, {"smiles": "COc1cccc(OCC2CCCN(Cc3ccncc3)C2)c1", "note": "(stereo not drawn)", "Percent Effect": -55.12}, {"smiles": "Cl.Cn1nc(C2CCCN(Cc3ccccc3)C2)c2nccnc21", "note": "(stereo not drawn)", "Percent Effect": -32.54}, {"smiles": "CC(C)c1nn(C)c(N(C)C)c1CNCc1cccc2c1OCO2", "Percent Effect": 16.39}, {"smiles": "O=C(O)C(F)(F)F.O=C([C@H]1C[C@H]2OCC[C@H]2N(Cc2ccoc2)C1)N1CCCCO1", "Percent Effect": -83.93}, {"smiles": "CCC(=O)Nc1cccc(OCC(=O)N(C)CCCC2CCCO2)c1", "note": "(stereo not drawn)", "Percent Effect": -128}, {"smiles": "Cc1cc(-n2cccn2)ccc1CN1CCOCC(CN(C)C)C1", "note": "(stereo not drawn)", "Percent Effect": 73.33}, {"smiles": "COc1ccc2c(c1)C(NCCc1ncc(C)s1)CCCO2", "note": "(stereo not drawn)", "Percent Effect": -37.71}, {"smiles": "CCCN(CCC)c1ncc(S(=O)(=O)c2ccc(C)cc2)c(N)n1", "Percent Effect": 12.69}, {"smiles": "CN(C)C(=O)CN1CCN(Cc2coc(-c3cccc(F)c3)n2)CC1", "Percent Effect": -61.15}, {"smiles": "COc1ccc(CCNC(=O)NC2CCCC2)cc1OC", "Percent Effect": -80.35}]}]}
